Results filed as inconclusive are left out. Values without a mark were called inactive. Calls of active or inactive are those of the source. The call rests on the fitted dose curve; in most records, active means well fitted curve in the direction sought with a large enough effect; inconclusive means small, poorly fitted or top-dose-only effect, or another doubt; inactive means no such curve, though single readings can be large; an effect the other way counts as inactive or inconclusive.
Experiments:
[1] = BET inhibitor-based combinations targeting novel dependencies in MECOM-rearranged (r) AML: SET-2 cell line (AID 2202231); conditions: SET-2 AML cells viability, CellTiter-Glo luminescence, 48 h; viability: active compounds read low, concentration not given here; further: nearly all actives have a fitted effect of over 35% in size;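 on viability: plate controls were DMSO treated cells for no effect and wells without cells for full effect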
Procedure, shortened: (§1)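 Luminescent ATP readout (CellTiter-Glo) after 48 hr drug exposure gives viability. Curves span 11 concentrations and are normalized to DMSO and empty wells. Activity is reported as area under the curve and its Z-transform within each cell line.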

[2] = BET inhibitor-based combinations targeting novel dependencies in MECOM-rearranged (r) AML: OCI-AML3 cell line (AID 2202232); conditions: Potency: OCI-AML3 viability; further: nearly all actives have a fitted effect of over 35% in size
Procedure, shortened: as §1

[3] = BET inhibitor-based combinations targeting novel dependencies in MECOM-rearranged (r) AML: MV-4-11 cell line (AID 2202233); further: nearly all actives have a fitted effect of over 45% in size
Procedure, shortened: (§2)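 Luminescent ATP readout (CellTiter-Glo, 15 min at room temperature) after 48 hr drug exposure gave viability. Dose-response curves, normalized to DMSO and empty-well controls, were summarized as area under the curve and its mean-centred Z-score.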

[4] = BET inhibitor-based combinations targeting novel dependencies in MECOM-rearranged (r) AML: HNT-34 cell line (AID 2202234); further: nearly all actives have a fitted effect of over 35% in size
Procedure, shortened: as §2

[5] = BET inhibitor-based combinations targeting novel dependencies in MECOM-rearranged (r) AML: UCSD-AML1 cell line (AID 2202235); further: nearly all actives have a fitted effect of over 40% in size
Procedure, shortened: as §2

[6] = BET inhibitor-based combinations targeting novel dependencies in MECOM-rearranged (r) AML: AML-191 cell line (AID 2202236; further: nearly all actives have a fitted effect of over 35% in size)
Procedure, shortened: as §1

[7] = BET inhibitor-based combinations targeting novel dependencies in MECOM-rearranged (r) AML: AML-194 cell line (AID 2202237; further: nearly all actives have a fitted effect of over 40% in size)
Procedure, shortened: as §1
Potency means the concentration at half of the fitted maximal effect.

SMILES | viability [1] [%] | Potency [2] | Potency [3] | Potency [4] | Potency [5] | Potency [6] | Potency [7] | Potency [1]
CC(=O)Nc1ccc(O)cc1 | 94.1 | inactive | inactive | inactive | inactive | inactive | inactive | 
C[C@H](CCC(=O)O)[C@H]1CC[C@H]2[C@@H]3[C@@H](O)C[C@@H]4C[C@H](O)CC[C@]4(C)[C@H]3CC[C@]12C | 111 | inactive | inactive | inactive | inactive | inactive | inactive | 
COc1cc(/C=C/C(=O)CC(=O)/C=C/c2ccc(O)c(OC)c2)ccc1O |  | 8.33 µM (active) | 3.32 µM (active) | 14.8 µM (active) | 13.2 µM (active) | 16.6 µM (active) | 18.6 µM (active) | 20.9 µM (active)
Cc1cnc(NC(=O)Nc2cc(Br)c(C)cc2OC[C@@H]2CNCCO2)cn1 |  | 3.72 µM (active) | 2.09 µM (active) | 9.34 µM (active) | 1.48 µM (active) | 2.95 µM (active) | 4.17 µM (active) | 4.17 µM (active)
CCCc1nc(C)c2c(=O)[nH]c(-c3cc(S(=O)(=O)N4CCN(CC)CC4)ccc3OCC)nn12 | 114 | 3.72 µM (active) | inactive | inactive | inactive | inactive | inactive | 
CO[C@@H]1[C@@H](O)[C@H](O)[C@@H](n2c3c(Cl)cccc3c3c4c(c5c6cccc(Cl)c6[nH]c5c32)C(=O)NC4=O)O[C@H]1CO |  | 1.32 µM (active) | 0.934 µM (active) | 0.59 µM (active) | 1.05 µM (active) | 2.35 µM (active) | 1.32 µM (active) | 1.32 µM (active)
CCCCC(=O)OCC(=O)[C@]1(O)Cc2c(O)c3c(c(O)c2[C@@H](O[C@H]2C[C@H](NC(=O)C(F)(F)F)[C@H](O)[C@H](C)O2)C1)C(=O)c1c(OC)cccc1C3=O |  | 0.59 µM (active) | 0.235 µM (active) | 1.86 µM (active) | 0.833 µM (active) | 1.66 µM (active) | 2.63 µM (active) | 4.17 µM (active)
NC(=O)c1nc(F)c[nH]c1=O | 119 | inactive | inactive | inactive | inactive | inactive | inactive | 
N#Cc1ccnc(N2C(=O)CC[C@H]2C(=O)N(c2cncc(F)c2)C(C(=O)NC2CC(F)(F)C2)c2ccccc2Cl)c1 (some centres not stated) | 91.5 | inactive | inactive | inactive | inactive | inactive | inactive | 
CC[C@@H]1[C@H](F)C(=O)N[C@@H]1COc1nccc2cc(C(N)=O)c(OC)cc12 |  | 14.8 µM (active) | 8.33 µM (active) | 11.8 µM (active) | 20.9 µM (active) | 14.8 µM (active) | 20.9 µM (active) | 14.8 µM (active)
NC(=O)/C(=C/n1cnc(-c2cc(C(F)(F)F)cc(C(F)(F)F)c2)n1)c1cncnc1 |  | 0.742 µM (active) | 0.186 µM (active) | 0.742 µM (active) | 0.118 µM (active) | 0.263 µM (active) | 0.166 µM (active) | 0.59 µM (active)

From PubChem BioAssay (NCATS)
